Laboratory results as given in PubChem BioAssay AID1069 (NMMLSC, 2008).
The source made the active and inactive calls.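 Rule for the calls: active = high combined rank on largest and smallest cell-count-weighted shift across three tests, rank score above 45, floors 50 and 25 (some results past the limit were not filed as active); inactive = the rest.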

Assay: LNCaP granularity increase inducers, single-point recheck – cell-based, side scatter shift, flow cytometry, confirmation (AID 1069);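 note: LNCaP human prostate cancer cells in low-serum medium with charcoal-stripped FBS; percent of cells with raised granularity gated so DMSO controls show 10%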
Settings: LNCaP differentiation, 4 d, stronger effect = higher value

| Compound | side scatter shift (at 100 µM) | side scatter shift (side scatter shift, at 10 µM) [%] |
| --- | --- | --- |
| O=C(NCC(c1cccnc1)N1CCOCC1)c1cccc(Cl)c1 (stereo not drawn) | 11.4% (inactive) | 13.9 |
| CCC(CC)C(=O)Nc1cccc(C(=O)NCc2ccco2)c1 | 14.1% (inactive) | 6 |
| Cc1ccccc1Cn1cnc2c(cnn2C(C)(C)C)c1=O | 15.4% (inactive) | 5.05 |
| CN(CC(=O)Nc1ccc2c(c1)OCCO2)S(=O)(=O)c1cccc2cccnc12 | 16.8% (inactive) | 3.95 |
